# Screens: PubChem, National Center for Advancing Translational Sciences (NCATS)
# An excerpt weighted towards active compounds, which were near 8.3% of everything screened.
# VP16 counter – VP16 counterscreen qHTS for inhibitors of ROR gamma transcriptional activity; Drosophila S2 Gal4-VP16 UAS-luciferase, luminescence, 20 h; Potency, µM (doses to about 53.6 µM), usual class: inhibitors; 3.5% of 310,000 active; AID 2546, 2010;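 also: Gal4-VP16 expression switched on by copper sulfate through the metallothionein promoter; nearly all actives have a fitted effect of over 50% in size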
# SW480 rereplic – A quantitative high throughput screen for small molecules that induce DNA re-replication in SW480 colon adenocarcinoma cells. SW480 DNA re-replication, Hoechst DNA content imaging, 48 h. AID 624297, 2012. Potency, µM (top dose mostly 46.1 µM), hits mostly activators. 1.8% of 340,000 active; also: nearly all actives have a fitted effect of over 55% in size
#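 250 cells/well; 23 nL cpd via pin tool; 48 hr, 37 C, 5% CO2; Hoechst 40 min; imager read of total nuclear intensity, ex 405/em 500-530 nm.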
# Giardia kill – Small Molecules that selectively kill Giardia lamblia: qHTS; activity change, % at 7.66 µM, hits read low; Giardia lamblia trophozoite viability; 0.15% of 340,000 active; AID 540267, 2011; in the data active = activity change below about -80%; inconclusive = between about -30% and that limit;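 also: parasites exposed to compound for two days anaerobically before the ATP read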
#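 Media and compound were dispensed first, then trophozoites at 100 cells/well; plates sat 48 hrs at 37 deg C without oxygen before ATP luminescence reagent was added and read after 15-30 min at room temperature.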
# RORgamma inh – qHTS for inhibitors of ROR gamma transcriptional activity | Drosophila S2 Gal4-RORgamma UAS-luciferase reporter, 20 h | Potency, µM (top dose mostly 53.6 µM), actives largely listed as inhibitors | 5.4% of 310,000 active | AID 2551, 2010; also: nearly all actives have a fitted effect of over 60% in size
# Target sequence (P51450 whole entry, looked up, the tested form may be a part): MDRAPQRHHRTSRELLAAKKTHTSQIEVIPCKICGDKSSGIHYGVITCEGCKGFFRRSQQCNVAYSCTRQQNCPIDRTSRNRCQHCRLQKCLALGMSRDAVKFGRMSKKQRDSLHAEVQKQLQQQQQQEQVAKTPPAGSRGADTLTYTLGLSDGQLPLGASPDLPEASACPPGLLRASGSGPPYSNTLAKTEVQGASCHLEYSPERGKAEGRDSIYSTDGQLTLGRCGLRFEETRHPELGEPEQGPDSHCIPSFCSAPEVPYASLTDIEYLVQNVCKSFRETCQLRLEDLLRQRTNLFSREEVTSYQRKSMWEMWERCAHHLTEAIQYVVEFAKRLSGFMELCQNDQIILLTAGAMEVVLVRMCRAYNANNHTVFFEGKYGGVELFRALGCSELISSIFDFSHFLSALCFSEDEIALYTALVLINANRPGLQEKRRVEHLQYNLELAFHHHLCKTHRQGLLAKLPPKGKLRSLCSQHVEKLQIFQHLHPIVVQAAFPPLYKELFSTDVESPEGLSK
#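 Schneider cells (Drosophila), stable Gal4 DBD–ROR gamma + UAS-luc; 1 hr cmpd preincubation; Cu2+ induction 700 uM final; 20 hr ambient; luminescence.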
# MCF10A rerep – A quantitative high throughput screen for small molecules that induce DNA re-replication in MCF 10a normal breast cells; Potency, µM (series often up to 46.1 µM), actives largely listed as activators; 2.9% of 350,000 active; MCF 10A DNA re-replication, Hoechst nuclear intensity, 48 h; also: nearly all actives have a fitted effect of over 50% in size
# BCR signal inh – qHTS Assay to Find Inhibitors of Chronic Active B-Cell Receptor Signaling; Potency, µM (highest dose often 46.1 µM), most hits filed as inhibitors; ABC-DLBCL IkBa-CBG/CBR reporter, luminescence ratio, 4 h; 0.05% of 340,000 active; active = well fitted inhibition curve with a large enough effect in the signal ratio, with a control signal flat, not every such curve was filed as active; inconclusive = small, poorly fitted or top-dose-only effect, or effect the other way, or a change in a side signal; the % refers to the signal ratio
#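 Doxycycline induced both beetle luciferases in TMD8 lymphoma cells; IKK-driven degradation limits the IkappaBalpha-fused green signal, while red luminescence normalises for cell number and nonspecific effects. Compounds tested up to 46 uM, 4 hrs.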
# Numbers stand for hits; i = inactive; ? = inconclusive; nt = not tested or not shown; [ ] = dose if it differs, or a comment. Unless noted, calls follow the shape of the dose curve; as a rule, active = well fitted curve in the direction sought with a large enough effect; inconclusive = small, poorly fitted or top-dose-only effect, or another doubt; inactive = no such curve, though single readings can be large; an effect the other way counts as inactive or inconclusive.
SMILES,VP16 counter,SW480 rereplic,Giardia kill,RORgamma inh,MCF10A rerep,BCR signal inh
CCCC(=O)N1CCN(c2ccc(NC(=O)c3ccc([N+](=O)[O-])o3)cc2Cl)CC1,?,i,-82,20µM,1.8µM,?
CC(=O)Nc1ccc(C(C#N)c2ccccc2)cc1 (centres undefined),i,i,i,i,i,i
CCSc1nnc(NC(=O)[C@@H](NC(=O)c2ccccc2F)C(C)C)s1,i,i,?,i,i,i
Cc1ccc(-c2nnc(N3CCC(C)CC3)c3ccccc23)cc1C,18µM,i,i,20µM,?,i
CC(=O)NCCNc1ncnc2ccc(-c3ccccc3C(F)(F)F)cc12,i,nt,nt,i,nt,nt
CC(NC(=O)OCc1ccccc1)C(=O)Oc1cc2oc(=O)cc(-c3ccccc3)c2cc1Cl (centres undefined),i,?,i,i,18µM,?
Cc1cccc(/C=N/NC(=O)c2cccc(NC(=O)c3ccccc3)c2)n1,i,i,i,i,i,?
O=C(N/N=C/c1ccccc1O)c1cccc2ccccc12,0.89µM,?,i,1µM,i,i
Cc1nc(C(=O)NCC(=O)c2ccccc2)c(C(F)(F)F)o1,i,?,i,i,i,i
O=[N+]([O-])c1cc([N+](=O)[O-])c2c(=Nc3ccccc3)n(-c3ccccc3)n(O)c2c1,?,?,i,12.6µM,?,i
O=C(CCn1cnnn1)Nc1ccccc1,i,i,i,i,i,i
CCc1ccc(OCC(=O)NNC(=S)NC(=O)C2CCCCC2)c(Br)c1,i,i,i,10µM,i,i
CC1(C(=O)OCC(=O)Nc2cc(S(=O)(=O)N3CCOCC3)ccc2Cl)CC1(Cl)Cl (centres undefined),nt,i,i,nt,i,nt
CCCc1ccc2oc(C(=O)N3CCC(COC)C3)c(C)c2c1 (centres undefined),i,i,i,i[1.91 µM],i,?
C[C@H](NC(=O)c1nc[nH]c1C(=O)NCCCCCNC(=O)OC(C)(C)C)C(=O)OCc1ccccc1,?,i,i,?,i,?
CC(C)C[C@@H]1NC(=O)N(CCCn2ccnc2)C1=O,i,i,i,i,i,i
O=Cc1ccccc1-c1cn(CN2C(=O)c3ccccc3C2=O)nn1,i,i,i,i,i,i
CC(C)C(=O)N1CCN(c2ccc(NC(=O)COc3ccccc3[N+](=O)[O-])cc2)CC1,i,i,i,i,21µM,i
Cc1sc2nc(SCC(=O)c3cc(C)n(CC4CCCO4)c3C)n(C(C)C)c(=O)c2c1C (centres undefined),11µM,i,i,?,i,?
CCC1(C)Cc2c(sc(NC(=S)NC(=O)c3ccccc3)c2C#N)CO1 (centres undefined),?,i,i,?,i,i
C/C(=N\NC(=S)NC(C)C)c1ccccc1,3.55µM,i,i,0.562µM,i,?
CCCC[C@@H]1CNCCN1CCc1cc(C(F)(F)F)cc(C(F)(F)F)c1,nt,i,i,nt,i,i
Cc1c(C(=O)Nc2c(N)nc(SCC(=O)NCC3CCCO3)[nH]c2=O)cccc1[N+](=O)[O-] (centres undefined),i,i,i,i,i,i
Cc1ccc2c(CN(C)Cc3cccc(F)c3)cc(=O)oc2c1,i,?,i,i,?,?
COC(=O)c1ccc2c(=O)n(Cc3ccc4c(c3)OCO4)c(=S)[nH]c2c1,3.5µM,?,i,2.5µM,i,i
SMILES,VP16 counter,SW480 rereplic,Giardia kill,RORgamma inh,MCF10A rerep,BCR signal inh
O=C(NNC(=O)c1ccc([N+](=O)[O-])o1)c1ccccc1,18µM,?,-98,11µM,?,?
CC1Nc2ncnc(N3CCN(c4ccccc4)CC3)c2N(Cc2ccc(Br)cc2)C1=O (centres undefined),nt,i,i,nt,16µM,i
CC[C@H](C)[C@H](NC(=O)[C@H](CO)NC(=O)[C@H](C)NC(=O)[C@H](C)NC(=O)[C@H](CCC(N)=O)NC(=O)[C@H](CCCCN)NC(=O)[C@H](CCCN=C(N)N)NC(=O)[C@@H](N)CS)C(=O)N[C@@H](CCCCN)C(=O)N[C@H](C(=O)N[C@@H](C)C(=O)N[C@H](C(=O)N[C@@H](CO)C(=O)O)C(C)C)C(C)C,i,nt,nt,i,nt,nt
COc1ccc(C(=O)Nc2cccc3c2CCCC3)cc1,i,?,i,i,13µM,i
O=C(O)c1ccc2c3n(nc2c1)-c1ccc(Cl)cc1CO3,3.2µM,i,i,7.1µM,i,?
CCOC(=O)c1ccc(-n2c(O)c(/C=N/NC(=O)C3COc4ccccc4O3)c3ccccc3c2=O)cc1 (centres undefined),2.82µM,?,i,2.51µM,i,i
CCOc1ccccc1Nc1nnc(SCc2nnc(-c3cc(OC)c(OC)c(OC)c3)o2)s1,?,i,i,i,?,i
COc1cc(CCC(=O)OCC(=O)NCC2CCCCC2)cc(OC)c1OC,i,i,i,i,i,i
CCC1Oc2ccc(C)cc2N(CC(=O)N(Cc2cccnc2)Cc2ccc(C)o2)C1=O (centres undefined),?,i,i,14µM,i,?
O=C(CSCc1ccccc1)N1CCN(c2ccc(F)cc2)CC1,i,i,i,?,26µM,?
CCOc1ccc(NS(=O)(=O)c2coc(C(N)=O)c2)cc1,i,i,i,i,i,i
CCCCCOC(=O)c1[nH]c2c(c1C)C(=O)C(C(=O)OC)C(C)C2 (centres undefined),i,?,i,?,21µM,i
CCOC(=O)c1oc2ccccc2c1COC(=O)CNC(=O)c1cccc(C)c1,i,i,i,i,i,i
COc1cc(/C=N/NC(=S)NCCc2ccccc2)cc(OC)c1OC,?,i,i,13µM,?,?
Cc1ccccc1-c1nccc(NCc2cccs2)n1,i,nt,nt,?,nt,nt
Cc1cc(C)nc(N2CCN(S(=O)(=O)c3ccc(F)cc3)CC2)n1,i,i,i,i,i,i
CCCCC[C@]12Cc3cc(OC)c(OC)cc3[C@H](O1)c1c(cc(C)oc1=O)O2,i[10 µM],nt,nt,i[10 µM],nt,i[9.22 µM]
CCC(C)(C)c1ccc(CC(C)CN2C[C@@H](C)O[C@@H](C)C2)cc1 (some centres undefined),?,i,nt,i,?,nt
O=S(=O)(Nc1ccncc1)c1cc(Cl)c(Cl)cc1Cl,i,i,i,?,i,i
CC(NCc1ccc(OCc2ccc(Cl)cc2)cc1)C(O)c1ccccc1 (centres undefined),?,?,i,35µM,18µM,i
CN(C)c1oc(/C=C/c2ccccc2)nc1C#N,i,15µM,i,i,?,?
O=C1NC(=Nc2ccccc2Cl)S/C1=C\c1ccc(C(=O)O)cc1,i,?,i,i,i,?
Cc1c(C(=O)Nc2ccc3c4c(cccc24)CC3)cccc1[N+](=O)[O-],i,?,i,i,i,i
COc1cc(C2Nc3ccc4ncccc4c3C3=C2C(=O)CCC3)cc(OC)c1O (centres undefined),i,?,i,2.8µM,?,?
O=C(c1ccco1)N1CCN(C(=O)c2ccco2)C1=S,nt,5.8µM,i,nt,2.6µM,nt
CC(=O)NCc1ccc(-c2nc3ccccc3s2)cc1,i,i,i,i,i,i
Cc1cccc(C)c1OCc1cc(C(=O)N2CCCC2c2nonc2C)no1 (centres undefined),i,?,i,i,8.2µM,i
